# According to PubChem BioAssay:
# Unmarked numbers belong to inactive results. For some assays here: Entries with a potency or affinity are not part of this list. Activity calls are given as the source filed them. Unless noted, no rule for the calls is given here.
# Experiments:
# [1] = antimalarial activity against Dd2 strain (AID 2302;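 active = growth inhibition above 50% at the single 2 µM test dose, taken to imply half-maximal potency below 2 µM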;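 also: 0% = DMSO untreated growth and 100% = chloroquine plus artemisinin killed control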); details: P. falciparum Dd2 in RBCs, LDH growth readout, 72 h; at 2 µM; stronger effect = higher value
# [2] = human hepatoma cell viability loss – ATP luminescence, cytotoxicity control for P. falciparum antimalarial project, primary screen (AID 2303;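 active = inhibition above 50%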;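 also: 0% = DMSO wells and 100% = digitonin-killed cells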); details: HepG2 viability, 24-48 h, at 10 µM, stronger effect = higher value
# [3] = target: L-lactate dehydrogenase (Plasmodium falciparum (isolate CDC / Honduras)) (UniProt Q27743); assay: PfLDH activity inhibition – cell lysate, 3D7 strain, counter-screen for P. falciparum growth inhibition project (AID 2304);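 also: 0% = vehicle and 100% = reference inhibitor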; details: P. falciparum 3D7 crude extract, LDH APAD/NBT absorbance; at 2 µM; stronger effect = higher value
# Chain of L-lactate dehydrogenase (Plasmodium falciparum (isolate CDC / Honduras)) (Q27743 whole entry, looked up): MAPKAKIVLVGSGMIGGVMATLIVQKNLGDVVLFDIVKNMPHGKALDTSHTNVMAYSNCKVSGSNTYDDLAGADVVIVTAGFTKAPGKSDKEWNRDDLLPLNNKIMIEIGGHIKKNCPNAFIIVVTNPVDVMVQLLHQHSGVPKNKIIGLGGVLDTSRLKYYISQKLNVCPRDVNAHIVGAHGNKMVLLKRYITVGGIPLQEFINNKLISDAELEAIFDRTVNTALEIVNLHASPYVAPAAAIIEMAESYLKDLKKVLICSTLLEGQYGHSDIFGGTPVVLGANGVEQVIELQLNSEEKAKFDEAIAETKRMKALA
# [4] = inhibition of 3D7 malaria parasite growth – strain 3D7 (AID 2306);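 also: 0% = DMSO wells and 100% = chloroquine plus artemisinin control wells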; details: P. falciparum 3D7 erythrocytic growth, LDH absorbance, 72 h; at 2 µM; stronger effect = higher value
# [5] = target: Calcium-dependent protein kinase 1 (Plasmodium falciparum (isolate 3D7)) (UniProt P62344); assay: PfCDPK1 kinase inhibitors, biochemical, TCAMS library (AID 1159585; cut-off not given, nearly all actives have IC50 up to about 0.98 µM;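 also: inhibitors leave more ATP so luminescence rises with inhibition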); details: recombinant PfCDPK1, Kinase-Glo ATP depletion luminescence
# Chain of Calcium-dependent protein kinase 1 (Plasmodium falciparum (isolate 3D7)) (P62344 whole entry, looked up): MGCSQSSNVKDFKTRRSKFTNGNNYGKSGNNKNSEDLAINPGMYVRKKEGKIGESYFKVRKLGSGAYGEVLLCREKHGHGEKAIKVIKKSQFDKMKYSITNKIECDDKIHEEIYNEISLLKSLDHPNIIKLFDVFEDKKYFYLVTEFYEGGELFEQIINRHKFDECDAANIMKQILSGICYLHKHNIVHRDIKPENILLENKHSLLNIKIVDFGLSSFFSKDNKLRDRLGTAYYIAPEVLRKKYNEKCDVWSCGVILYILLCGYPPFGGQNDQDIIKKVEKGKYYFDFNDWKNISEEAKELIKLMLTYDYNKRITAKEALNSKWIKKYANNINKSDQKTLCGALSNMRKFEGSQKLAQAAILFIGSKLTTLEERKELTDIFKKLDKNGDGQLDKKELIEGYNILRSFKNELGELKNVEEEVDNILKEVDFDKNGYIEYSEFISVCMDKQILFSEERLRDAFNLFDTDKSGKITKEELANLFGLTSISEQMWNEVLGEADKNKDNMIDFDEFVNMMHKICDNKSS
# [6] = target: Plasmodium falciparum protein kinase 6 (PK6, PF3D7_1337100) (UniProt Q8IDW1); assay: PfPK6 kinase inhibitors, biochemical, TCAMS library (AID 1159586); details: recombinant PfPK6, Kinase-Glo ATP depletion luminescence
# Chain of Plasmodium falciparum protein kinase 6 (PK6, PF3D7_1337100) (Q8IDW1 1-305): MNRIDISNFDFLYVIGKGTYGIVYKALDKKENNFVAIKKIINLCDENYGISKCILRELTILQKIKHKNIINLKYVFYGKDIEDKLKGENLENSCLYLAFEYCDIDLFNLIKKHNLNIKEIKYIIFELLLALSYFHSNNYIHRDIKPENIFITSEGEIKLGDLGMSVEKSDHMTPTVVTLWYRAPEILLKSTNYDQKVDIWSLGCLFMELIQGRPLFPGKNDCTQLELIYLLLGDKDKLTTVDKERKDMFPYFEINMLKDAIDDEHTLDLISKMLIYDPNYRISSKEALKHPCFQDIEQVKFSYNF
# [7] = target: Protein kinase 7 (PK7), Plasmodium falciparum 3D7 (PF3D7_0213400) (UniProt Q7YTF7); assay: inhibition of Plasmodium PK7 catalytic activity – biochemical, TCAMS antimalarial set, Kinase-Glo luminescence (AID 1159587); details: recombinant PfPK7, Kinase-Glo ATP depletion luminescence
# Chain of Protein kinase 7 (PK7), Plasmodium falciparum 3D7 (PF3D7_0213400) (Q7YTF7 1-343): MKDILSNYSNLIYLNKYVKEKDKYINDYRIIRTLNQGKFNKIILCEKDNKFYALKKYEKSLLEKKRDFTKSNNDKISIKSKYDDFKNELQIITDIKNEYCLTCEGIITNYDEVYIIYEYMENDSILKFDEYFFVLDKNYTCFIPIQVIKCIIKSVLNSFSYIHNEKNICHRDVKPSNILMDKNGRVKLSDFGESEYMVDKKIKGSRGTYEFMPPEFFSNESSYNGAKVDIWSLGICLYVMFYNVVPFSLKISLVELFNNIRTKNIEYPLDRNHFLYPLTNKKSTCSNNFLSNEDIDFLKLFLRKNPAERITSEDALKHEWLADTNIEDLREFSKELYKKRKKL
# [8] = target: Calcium-dependent protein kinase 4 (Plasmodium falciparum (isolate 3D7)) (UniProt Q8IBS5); assay: PfCDPK4 kinase inhibitors, biochemical, TCAMS library (AID 1159588; cut-off not given, nearly all actives have IC50 up to about 0.91 µM); details: recombinant PfCDPK4, Kinase-Glo ATP depletion luminescence
# Chain of Calcium-dependent protein kinase 4 (Plasmodium falciparum (isolate 3D7)) (Q8IBS5 whole entry, looked up): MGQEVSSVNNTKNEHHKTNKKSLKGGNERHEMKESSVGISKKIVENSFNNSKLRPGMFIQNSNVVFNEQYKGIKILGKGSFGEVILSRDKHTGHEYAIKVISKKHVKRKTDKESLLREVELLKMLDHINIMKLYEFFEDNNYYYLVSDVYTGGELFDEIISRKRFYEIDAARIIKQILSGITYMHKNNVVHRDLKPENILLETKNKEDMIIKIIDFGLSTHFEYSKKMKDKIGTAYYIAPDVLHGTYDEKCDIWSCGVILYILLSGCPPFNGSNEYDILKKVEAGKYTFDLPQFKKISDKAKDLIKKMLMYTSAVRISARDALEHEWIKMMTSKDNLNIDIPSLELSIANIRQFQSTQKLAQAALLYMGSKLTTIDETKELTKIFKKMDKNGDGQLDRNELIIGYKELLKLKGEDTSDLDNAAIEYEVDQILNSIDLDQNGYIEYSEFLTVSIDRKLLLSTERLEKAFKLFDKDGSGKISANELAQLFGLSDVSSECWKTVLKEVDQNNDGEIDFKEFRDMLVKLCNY
SMILES,growth inhibition [1],inhibition [2],inhibition [3] [%],growth inhibition [4],outcome [5],outcome [6],outcome [7],outcome [8]
O=c1ccc2ncc(Cl)c3c2n1CC3CN1CCC(NCc2cc3c(cn2)OCCO3)CC1 (stereo not given),29%,27%,-2,96% (active),inactive,inactive,inactive,inactive
Cc1cc(N[C@@H](Cc2ccccc2)C(=O)Nc2ccccc2)nc(NCCN2CCCC2)n1,-5%,8%,0,94% (active),inactive,inactive,inactive,inactive
Cc1ccc(OC2CCN(CCCCC3(C)C(=O)Nc4ccccc43)CC2)cc1 (stereo not given),2%,63% (active),-3,100% (active),inactive,inactive,inactive,inactive
Cc1cc(CN2C(=O)C(c3ccccc3)(c3ccccc3)N=C2N)c(C(F)(F)F)o1,84% (active),11%,4,97% (active),inactive,inactive,inactive,inactive
O=C(CCN1CCCCC1)Nc1ccc(Nc2nccc(NCC(O)c3ccccc3)n2)cc1 (stereo not given),60% (active),18%,-1,102% (active),inactive,inactive,inactive,inactive
O=C(CN(c1cccc(C(F)(F)F)c1)S(=O)(=O)c1ccc(Cl)cc1)NCCC(c1ccccc1)c1ccccc1,50% (active),14%,-2,94% (active),inactive,inactive,inactive,inactive
CN1CCC(C(=O)N(Cc2ccc(-c3ccc(CNCCc4ccc(S(C)(=O)=O)cc4)cn3)cc2)Cc2cccc(F)c2)CC1,90% (active),10%,-4,98% (active),inactive,inactive,inactive,inactive
CC(C)(C)c1ccc(CN2CCCCC(NC(=O)c3cc(-c4ccccc4Cl)cs3)C2)cc1 (stereo not given),98% (active),3%,-1,101% (active),inactive,inactive,inactive,inactive
Cc1c(N=O)cc(C(C)(C)C)c(O)c1C(=O)Nc1ccc([N+](=O)[O-])cc1Cl,98% (active),72% (active),1,100% (active),inactive,inactive,inactive,inactive
CCCC(CNCc1cccc(OCC)c1)CNc1cc(=O)c2ccccc2[nH]1 (stereo not given),97% (active),-4%,4,101% (active),inactive,inactive,inactive,inactive
Cc1cnc2ccc(NS(=O)(=O)c3ccc4c(Cl)cccc4c3)cc2c1N1CCNCC1,3%,24%,1,101% (active),inactive,inactive,inactive,inactive
Cc1cc(N(C)CCCN(C)C)nc(Nc2ccc(Cl)cc2)n1,79% (active),7%,5,101% (active),inactive,inactive,inactive,inactive
Cc1cc(NCCC(=O)Nc2ccccc2)nc(NCCc2cccs2)n1,20%,26%,0,99% (active),inactive,inactive,inactive,inactive
CN(C)Cc1ccc(-c2cccc(Nc3nccc(NCC(O)c4ccccc4)n3)c2)cc1 (stereo not given),100% (active),74% (active),-1,102% (active),inactive,inactive,inactive,inactive
CCOC(=O)C(Oc1ccc2ccccc2c1)C(=O)OCC,0%,8%,-4,98% (active),inactive,inactive,inactive,inactive
CC(C)Oc1cc2c(cc1NS(=O)(=O)c1ccc(-c3ccc(Cl)cc3)cc1F)CCN(C)CC2,2%,29%,-1,88% (active),inactive,inactive,inactive,inactive
C[C@@H](Oc1cc(-n2cnc3ccc(NC(=O)CCN4CCCCC4)cc32)sc1C(N)=O)c1ccccc1Cl,60% (active),36%,3,101% (active),inactive,inactive,inactive,inactive
Nc1nc(N)c2c(ccc3c2ccn3Cc2cccc3ccccc23)n1,95% (active),65% (active),-3,99% (active),inactive,inactive,inactive,inactive
Cc1cc(NN=Cc2cccc(Cl)c2)c2cc(F)ccc2n1,100% (active),1%,-5,101% (active),inactive,inactive,inactive,inactive
CN1CCC(Oc2ccc(CN3CC[C@H](NC(=O)c4cc(F)cc(F)c4)C3)c3ccccc23)C1 (stereo not given in full),23%,26%,5,98% (active),inactive,inactive,inactive,inactive

SMILES,growth inhibition [1],inhibition [2],inhibition [3] [%],growth inhibition [4],outcome [5],outcome [6],outcome [7],outcome [8]
COc1ccc(S(=O)(=O)NCCCC2CCN(CCCCCNC(=O)C=Cc3ccc(Cl)c(Cl)c3)CC2)cc1,12%,24%,0,85% (active),inactive,inactive,inactive,inactive
CCNc1cc(C(=O)N[C@@H](Cc2ccccc2)[C@H](O)CNC(C)(C)Cc2ccccc2)cc(N2CCCC2=O)c1,78% (active),1%,3,99% (active),inactive,inactive,inactive,inactive
Cc1cccc2[nH]c(-c3cccc(-c4ccc(NC(=O)Cc5cnc[nH]5)cc4)c3)nc12,93% (active),4%,-3,101% (active),inactive,inactive,inactive,inactive
Cc1nnc(Sc2ncnc3scc(-c4ccc(F)cc4)c23)s1,50% (active),13%,4,99% (active),inactive,inactive,inactive,inactive
COc1cc(CN2CCC(NC(=O)[C@H](Cc3ccccc3)NC(=O)Nc3ccc(Oc4ccccc4)cc3)C2)ccc1O (stereo not given in full),-2%,10%,6,92% (active),inactive,inactive,inactive,inactive
CSc1ccc2ccccc2c1CCNCCCCNCCc1c(SC)ccc2ccccc12,60% (active),99% (active),3,101% (active),inactive,inactive,inactive,inactive
CCCCCCCN1CC[C@H](NC(=O)Nc2ccnc3ccc(OC)cc23)[C@H](CO)C1,69% (active),23%,-3,94% (active),inactive,inactive,inactive,inactive
N#Cc1nc2ccc(OCCN(Cc3ccccc3C(F)(F)F)c3ccc(C#N)c(C(F)(F)F)c3)cc2s1,47%,23%,6,93% (active),inactive,inactive,inactive,inactive
COc1ccccc1CCCN1C(=O)C(c2ccccc2)(c2ccccc2)N=C1N,99% (active),49%,-3,99% (active),inactive,inactive,inactive,inactive
O=C(Cc1cnc[nH]1)Nc1cccc(-c2cccc(-c3nc4ccc(C(F)(F)F)cc4[nH]3)c2)c1,101% (active),35%,-3,102% (active),inactive,inactive,inactive,inactive
Fc1ccc2c(NN=Cc3ccccc3F)ccnc2c1,99% (active),10%,-1,101% (active),inactive,inactive,inactive,inactive
Cc1cccc(Nc2nccc(NCC(O)c3cccc(C(F)(F)F)c3)n2)c1 (stereo not given),94% (active),25%,-2,100% (active),inactive,inactive,inactive,inactive
Cc1onc(-c2ccccc2)c1C(=O)Nc1nc(-c2ccccn2)nc2ccsc12,78% (active),23%,-4,97% (active),inactive,inactive,inactive,inactive
CNC(=O)c1ccc2nc(-c3ccc(-c4ccccc4)cc3)n(CC3CCN(CC4CCCC4)CC3)c2c1,36%,13%,-6,84% (active),inactive,inactive,inactive,inactive
O=C(C=Cc1ccc(Cl)c(Cl)c1)NCCCCCN1CCC(CCCNC(=O)c2sc3ccccc3c2Cl)CC1,40%,99% (active),-5,93% (active),inactive,inactive,inactive,inactive
Fc1ccc(Nc2ccnc3cc(I)ccc23)c(Cl)c1,24%,35%,1,95% (active),inactive,inactive,inactive,inactive
COc1cccc(CNC[C@@H](O)[C@H](Cc2ccccc2)NC(=O)c2cc(C(C)C)cc(N3CCCC3=O)c2)c1,61% (active),1%,-4,95% (active),inactive,inactive,inactive,inactive
Cc1ccc(Cc2c(N)nc3nc(N)nc(N)c3c2C)cc1,8%,59% (active),4,95% (active),inactive,inactive,inactive,inactive
CCc1c[nH]c2c(N3CCCCC3=O)cc(C(=O)N[C@@H](Cc3ccccc3)[C@H](O)CNCc3cccc(OC)c3)cc12,99% (active),8%,-1,101% (active),inactive,inactive,inactive,inactive
O=C(NC1CCCCC1)C1CCCN(C(=O)c2ccc(O)c(-c3ccc(Cl)c(Cl)c3)c2)C1 (stereo not given),42%,22%,0,89% (active),inactive,inactive,inactive,inactive
